Activity calls are given as the source filed them. Where a call stands in place of a potency, no number is given. The call rests on the fitted dose curve; in most records, active means well fitted curve in the direction sought with a large enough effect in the repeat runs; inconclusive means weak or mixed curves; inactive means flat fitted curve, though single readings scatter.

A short description of the test: qHTS assay to test for compound auto fluorescence at 535 nm (green) in HepG2 cells (AID 720675). To be noted: green autofluorescence 485/535 nm, 1 h; series mostly up to 46 µM. The text has this: National Center for Advancing Translational Sciences [NCATS]
NIH Chemical Genomics Center [NCGC]
U.S. Environmental Protection Agency [EPA]
National Institutes of Environmental Health Sciences [NIEHS]
National Toxicology Program [NTP]
U.S. Food and Drug Administration [FDA]
Compound auto fluorescence often interferes with screening of the compound library against various biological targets and signaling pathways. Some of these compounds may have fluorophoric properties. Such properties may interfere with the assay outputs resulting in false positives and/or negatives. To decrease such complications and ensure the compound activities are relevant in terms of biological response, the Tox21 10K compound library was screened for auto fluorescence.
From the fluorophores used as reporter signals in our screening assays, the auto fluorescence equivalencies of compounds against three fluorophores have been evaluated: Triamterene, Fluorescein and Rose Bengal sodium for blue, green and red fluorescence, respectively. The fluorescence intensities were measured using Excitation/Emission wavelengths at 405/460nm, 485/535nm and 540/590nm for blue, green and red labels, respectively. This assay includes the green fluorescence data.
Tox21 Assay Protocol Summary:
2,000 HepG2 cells in 5 uL of culture medium (MEM containing 10% FBS) per well were dispensed into black wall/clear bottom 1536-well plates using a Multidrop Combi Dispenser (ThermoFisher Scientific, Waltham, MA). The assay plates were incubated overnight at 37 C to allow cell attachment to the well bottom, followed by the transfer of 23 nL compound or DMSO vehicle by a pintool work station (Kalypsys , San Diego, CA). After the assay plates were incubated for 1 hr at 37 C and 5% CO2, fluorescence intensities in the assay plates were measured by an Envision (PerkinElmer, Shelton, CT) plate reader using three labels for measuring blue, green and red fluorescence at […] 460, 535 and 590 nm respectively.
(Quantitative high-throughput screening tests each substance at several concentrations.)
For the molecule `CN(C)CCOc1ccc(/C(=C(/CCCl)c2ccccc2)c2ccccc2)cc1`, the Potency entry is “inactive”.
`COC1[C@@H](O[C@@H]2O[C@H](C)[C@@H](O[C@H]3C[C@@](C)(O)[C@H](OC(=O)CC(C)C)[C@H](C)O3)[C@H](N(C)C)[C@H]2O)[C@@H](CC=O)C[C@@H](C)[C@@H](O)/C=C/C=C/C[C@@H](C)OC(=O)C[C@H]1OC(C)=O` (stereo not given in full): the Potency entry is “inactive”.
For `CCC(O)c1ccccc1` (stereo not given), the Potency result is “inactive”.
The result for `N=C(N)n1cccn1` reads “inactive”.
Regarding `CC[C@@H](C(=O)[C@@H](C)[C@@H](O)[C@H](C)CCc1ccc(C)c(O)c1C(=O)O)[C@H]1O[C@](CC)([C@H]2CC[C@](O)(CC)[C@H](C)O2)C[C@@H]1C`, the Potency result was “inactive”.
The result for `Cc1cc(-c2ccc(N=Nc3ccc4c(S(=O)(=O)O)cc(S(=O)(=O)O)c(N)c4c3O)c(C)c2)ccc1N=Nc1ccc2c(S(=O)(=O)O)cc(S(=O)(=O)O)c(N)c2c1O` reads “inactive”; that for `COc1ccc2ccccc2c1`, “inactive”; that for `CCN(CC)CC#CCOC(=O)C(O)(c1ccccc1)C1CCCCC1` (stereo not given), “inactive”.
The result for `C[C@H]1O[C@@H](O[C@H]2CC[C@@]3(C)[C@H](CC[C@@H]4[C@@H]3C[C@@H](O)[C@]3(C)[C@@H](C5=CC(=O)OC5)CC[C@]43O)C2)C[C@H](O)[C@@H]1O[C@H]1C[C@H](O)[C@H](O[C@H]2C[C@H](O)[C@H](O[C@@H]3O[C@H](CO)[C@@H](O)[C@H](O)[C@H]3O)[C@@H](C)O2)[C@@H](C)O1` reads “inactive”.
The result for `C=C1[C@H](CO)[C@@H](O)C[C@@H]1n1cnc2c(=O)[nH]c(N)nc21` reads “inactive”; that for `CCOC(=O)Cc1ccc(-c2ccccc2)cc1`, “inactive”; that for `CCCCCCCCCCCCCCCCC(C(=O)O)C(O)(CC(=O)O)C(=O)O` (stereo not given), “inactive”.
For `CN1CCN(c2ccccc2/C=C2\SCCN(c3ccc(Cl)c(Cl)c3)C2=O)CC1`, the Potency entry is “inactive”.
The result for `Cc1onc(-c2c(F)cccc2Cl)c1C(=O)N[C@@H]1C(=O)N2[C@@H]1SC(C)(C)[C@@H]2C(=O)O` reads “inactive”; that for `NC(N)=NCCCCN=C(N)N`, “inactive”.
Next, `CC[C@H]1OC(=O)C[C@@H](O)[C@H](C)[C@@H](O[C@@H]2O[C@H](C)[C@@H](O[C@H]3C[C@@](C)(O)[C@@H](O)[C@H](C)O3)[C@H](N(C)C)[C@H]2O)[C@@H](CC=O)C[C@@H](C)C(=O)/C=C/C(C)=C/[C@@H]1CO[C@@H]1O[C@H](C)[C@@H](O)[C@@H](OC)[C@H]1OC`: “inactive”.
Next, `C=C1[C@@H]2CC[C@@H](C2)C1(C)C`: “inactive”.
As to `N[C@H](CO)C(=O)O`, the Potency result is “inactive”.
The result for `CC[C@@]1([C@@H]2O[C@@H]([C@H]3O[C@@](O)(CO)[C@H](C)C[C@@H]3C)C[C@@H]2C)CC[C@H]([C@]2(C)CC[C@]3(C[C@H](O)[C@@H](C)[C@@H]([C@@H](C)[C@@H](OC)[C@H](C)C(=O)O)O3)O2)O1` (stereo in doubt) reads “inactive”.
The result for `C=C1C(CCl)(CCl)C2(Cl)C(Cl)C(Cl)C1(Cl)C2(Cl)Cl` (stereo not given) reads “inactive”; that for `NCC1CCC(C(=O)O)CC1` (stereo not given), “inactive”; that for `CCCCCCCCOC(=O)c1cc(O)c(O)c(O)c1`, “inactive”.
On to `CC1(C)S[C@@H]2[C@H](NC(=O)[C@H](N)c3ccc(O)cc3)C(=O)N2[C@H]1C(=O)O`, for which the Potency result was “inactive”.
The result for `O=P(O)(O)C(O)(Cn1ccnc1)P(=O)(O)O` reads “inactive”; that for `N=C(N)c1ccc(/C=C/c2ccc(C(=N)N)cc2O)cc1`, “inactive”.
With `COC(=O)[C@H]1[C@H]2C[C@H]3c4[nH]c5ccccc5c4CCN3C[C@H]2CC[C@@H]1O`, the Potency entry is “inactive”.
Next, `C=CC1=C(C(=O)O)N2C(=O)[C@@H](NC(=O)/C(=N\O)c3csc(N)n3)[C@H]2SC1` (stereo in doubt): “inactive”; `NS(=O)(=O)c1cc(Cl)c(Cl)c(S(N)(=O)=O)c1`: “inactive”.
The result for `CCN(CC)C(=O)c1cccnc1` reads “inactive”.
Next, `NCCCC[C@H](NC(=O)[C@@H]1CCCN1C(=O)[C@@H]1CSSC[C@H](N)C(=O)N[C@@H](Cc2ccc(O)cc2)C(=O)N[C@@H](Cc2ccccc2)C(=O)N[C@@H](CCC(N)=O)C(=O)N[C@@H](CC(N)=O)C(=O)N1)C(=O)NCC(N)=O`: “inactive”.
On to `CC(=O)Nc1ccc(OC(C)=O)cc1`, for which the Potency result is “inactive”.
Next, `Nc1cc(Cl)c(NC2=NCCN2)c(Cl)c1`: “inactive”; `CS(=O)(=O)c1ccc([C@@H](O)[C@@H](COC(=O)CN)NC(=O)C(Cl)Cl)cc1`: “inactive”; `COc1ccc(/C=N/NC(=O)c2ccncc2)c(C(=O)O)c1OC`: “inactive”.
Next, `NC(N)=NCC1COC2(CCCCC2)O1` (stereo not given): “inactive”.
Turning to `CN(C)CCC(O)(c1ccccc1)c1ccccc1Cl` (stereo not given), the Potency result is “inactive”.
Next, `Nc1nc(/C(=C/CC(=O)O)C(=O)N[C@@H]2C(=O)N3C(C(=O)O)=CCS[C@H]23)cs1`: “inactive”; `Cc1cnc(C(=O)O)c[n+]1[O-]`: “inactive”; `Nc1ccc(N)c([N+](=O)[O-])c1`: “inactive”.
Regarding `CCCCCCCCCC(=O)NO`, the Potency entry was “inactive”.

(Values after PubChem BioAssay (Tox21).)
